In the library only some 2.1% were active in any assay of this set; here they are far more common.
PAX8 inh HTS: PAX8 transcriptional activity inhibition | AID 652154 | inhibition, % at 12.6 µM | RMG-I TPO-luciferase reporter, SteadyGlo, 24 h | hit rate 1.2% among 360,000;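 active = mean replicate inhibition at least 60% with every replicate also reaching 60%; inconclusive = only one of the two criteria is met; inactive = mean below 60% and not all replicates reaching 60%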;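 also: luciferase light reporting Pax8 driven TPO promoter activity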
Shn3 inh set2: reduces Shn3 3'UTR luciferase signal in osteoblasts; Clone20 osteoblast Shn3 3'UTR firefly luciferase, 24 h; inhibition, % at 12.5 µM; hit rate 0.52% among 360,000;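 active = mean inhibition of at least 75% with every replicate also reaching 75%; inconclusive = mean inhibition at least 75% but some replicate below; inactive = mean inhibition below 75%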
MITF TRPM1 inh: reduces MITF-dependent TRPM1 promoter luciferase signal. SK-MEL-5 TRPM1 promoter luciferase, 24 h. inhibition, % at 12.5 µM. hit rate 0.83% among 330,000;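 active = mean inhibition across replicates of 60% or more, whatever share of single replicates reaches that level; inconclusive = some that reach 60%, reason not given; inactive = mean inhibition across replicates below 60%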
aSyn 5UTR inh: MLPCN primary screen, SNCA 5' untranslated region; AID 1813; inhibition, % (tested at 7.5 µM); hit rate 0.82% among 300,000; alpha-synuclein 5'UTR reporter, inhibitor activity; in the data active = inhibition above about 60%; inconclusive = no clear call, values can overlap the other calls;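 also: H4 neuroglioblastoma cells stably carrying SNCA 5'UTR luciferase fusion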
LMP1 NFkB inh: inhibitors of Epstein-Barr LMP1-induced NF-kappaB reporter | AID 504558 | hit rate 0.69% among 350,000 | inhibition, % at 12.5 µM | LMP1-induced NF-kappaB luciferase reporter cells, luminescence; in the data active = inhibition above about 41%; inconclusive = no clear call, values can overlap the other calls
Hits are given with their value; . = inactive; ? = inconclusive; / = not tested or not shown.

SMILES	PAX8 inh HTS	Shn3 inh set2	MITF TRPM1 inh	aSyn 5UTR inh	LMP1 NFkB inh
NC(=O)C(Cc1ccccc1)NS(=O)(=O)c1ccc(N2CCCC2=O)cc1 (configuration not stated)	/	.	.	.	.
CNS(=O)(=O)c1cccc(C(=O)OCc2cc(C(C)=O)ccc2OC)c1	.	82	.	.	.
O=C(N/N=C/c1ccc([N+](=O)[O-])o1)c1cc2ccccc2o1	.	.	98	66	.
Cc1scc(C(=O)N/N=C/c2ccco2)c1C	/	.	.	.	.
C[C@H]1CCCCO[C@H](CN(C)C(=O)Nc2ccc(C(F)(F)F)cc2)[C@@H](C)CN([C@@H](C)CO)C(=O)c2cc(NS(=O)(=O)c3ccc(Cl)cc3)ccc2O1	91	/	/	/	/
CC(=O)OCCNc1cc(SCc2ccco2)c2nonc2c1[N+](=O)[O-]	/	.	.	.	.
CC(=O)Nc1cccc(C(=O)N/N=C/c2ccccc2F)c1	.	.	.	.	.
O=C(N/N=C/c1ccc([N+](=O)[O-])s1)c1cccc(Br)c1	/	.	82	67	.
O=[N+]([O-])c1ccc(-c2ccc(/C=N/Nc3nc(N4CCCCC4)nc(N4CCCCC4)n3)o2)cc1	.	.	.	.	.
COc1ccc2[nH]c(=O)cc(C(=O)O)c2c1	.	.	.	.	.
C[C@@H]1CN([C@@H](C)CO)C(=O)c2cc(NS(=O)(=O)c3ccc(Cl)cc3)ccc2O[C@@H](C)CCCCO[C@H]1CN(C)S(=O)(=O)c1ccc(F)cc1	.	/	/	/	/
C[C@H]1CN([C@@H](C)CO)C(=O)c2cc(NC(=O)CCCCCC(=O)Nc3ccccc3N)ccc2O[C@@H]1CN(C)S(=O)(=O)c1ccc(Cl)cc1	.	/	/	/	/
Cc1sc2c3ccsc3ccc2[n+]1C	.	.	.	.	.
Cc1cccc(C)c1N1C(=O)c2ccccc2NC(=O)C1C(=O)NCCc1ccccc1F (configuration not stated)	.	/	/	/	/
C[C@@H]1CCCCO[C@H](CN(C)S(=O)(=O)c2ccc(Cl)cc2)[C@H](C)CN([C@@H](C)CO)C(=O)c2cc(NS(=O)(=O)c3ccc(F)cc3)ccc2O1	83	/	/	/	/
Cc1cccc(C(=O)N[C@H](C(=O)Nc2nc3ccccc3[nH]2)C(C)C)c1	.	.	.	96.1	.
CCc1nnc(NC(=O)c2cccc(C(=O)Nc3nnc(CC)s3)n2)s1	.	88	.	66	.
COCCOc1nc2c(c(=O)n(C)c(=O)n2C)n1Cc1cccc(OC)c1	/	87	.	.	.
Cc1cccc(Oc2cc(NC(=O)Cn3cnc([N+](=O)[O-])n3)cc([N+](=O)[O-])c2)c1	.	.	.	/	.
COc1cc(-c2noc(C)c2C#Cc2ccsc2)cc(OC)c1OC	.	.	.	68.8	.
C[C@@H]1CN([C@@H](C)CO)C(=O)c2cc(NC(=O)CCN3CCOCC3)ccc2O[C@H]1CN(C)S(=O)(=O)c1cccs1	.	/	/	/	/
O=C1OCC2=C1C(c1ccc(F)cc1)c1cc3c(cc1N2)OCO3 (configuration not stated)	72	.	.	/	.
CCCNC(=O)c1ccc(N2CC3CC(C2)c2cccc(=O)n2C3)c(NC(=O)Nc2ccc(CC)cc2)c1 (configuration not stated)	.	.	.	.	.
Cc1ccc(NC(=O)c2c([N+](=O)[O-])c(C(C)(C)C)nn2C)c(C)c1	128	.	.	.	.
C(=C\c1ccc2ccccc2n1)/c1ccccc1	.	.	.	66.9	.
SMILES	PAX8 inh HTS	Shn3 inh set2	MITF TRPM1 inh	aSyn 5UTR inh	LMP1 NFkB inh
CC(C)(C)NC(=O)COC(=O)C1c2ccccc2Oc2ccccc21	.	.	.	.	.
Cc1cc2c(N=NC(=O)CCc3ccccc3)c(O)[nH]c2cc1Br	.	.	.	.	.
COc1ccc(CCNC(=O)/C=C/c2ccc3ccccc3n2)cc1OC	76.7	.	.	.	.
COc1ccc(/C=C/C(=O)NCCc2ccc(OC)c(OC)c2)cc1	.	.	.	.	.
O=C(c1ccccc1)C(CN1CCCCC1)c1ccccc1 (configuration not stated)	68.7	?	97.2	/	54.8
C=CCN1CCc2c(cc(O)c(O)c2Cl)C(c2ccccc2)C1 (configuration not stated)	.	.	.	.	.
CCOC(=O)C1=C(O)/C(=C/c2cn(CC(=O)NCC3CCCO3)c3ccccc23)SC1=Nc1ccc(C)cc1 (configuration not stated)	/	.	88	/	.
C[C@H]1CN([C@@H](C)CO)C(=O)c2cc(C#CCC3CCCC3)cnc2O[C@@H]1CN(C)S(=O)(=O)c1cccs1	67	/	/	/	/
C[C@@H]1CCCCO[C@H](CN(C)Cc2ccc(C(F)(F)F)cc2)[C@H](C)CN([C@@H](C)CO)C(=O)c2cc(NS(=O)(=O)c3ccc(F)cc3)ccc2O1	82.7	/	/	/	/

Screening data: PubChem, Broad Institute
